This note sets out measurements from PubChem BioAssay (NCATS).

Experiment [1] concerns the target Ferritin light chain (Equus caballus) (UniProt P02791). The experiment is described as follows: qHTS Validation Assay for Identification of Novel General Anesthetics (AID 2323). An outline of the steps:
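Apoferritin from horse spleen (10 uM) was mixed with 1-aminoanthracene at 50% saturation in PBS, then compounds were added. After 10 min at room temperature, fluorescence was read (ex 380 nm, em 535 nm) and normalized to free-probe and complex controls.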

In experiment [2] the target is ATP-dependent DNA helicase Q1 (Homo sapiens) (UniProt P46063). The experiment is described as follows: qHTS Validation Assay for Inhibitors of RecQ-Like Dna Helicase 1 (RECQ1) (AID 2353). An outline of the steps: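 RECQ1T1 50 nM; forked duplex (20 bp + 30-nt ss tails) 200 nM, ATP 2 mM final; pH 8.0, 2 mM MgCl2, 2.5 ug/ml poly(dI-dC); 15 min compound preincubation; discontinuous kinetic read over 2 h at RT.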

In experiment [3] the target is RecQ-like DNA helicase BLM (Homo sapiens) (UniProt P54132). Description: qHTS Validation Assay for Inhibitors of Bloom's syndrome helicase (BLM) (AID 2364). The method in brief:
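BLM 50 nM in 25 mM Tris-HCl pH 8.0, 5 mM NaCl, 2 mM MgCl2, 1 mM DTT, 0.01% Tween-20, 2.5 ug/ml poly(dI-dC); 15 min cpd preinc, RT. Start: 200 nM forked DNA + 2 mM ATP (final). TAMRA read, 2 reads 2 h apart.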

The nature of experiment [4]: Cytometric Cell-Based qHTS for Inhibitors of the mTORC1 Signaling Pathway in MEF (Tsc2-/-, p53-/-) Cells (AID 2660).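 Note: Tsc2 and p53 null MEFs carrying empty vector with compound for 24 h; percent of cells above a phospho-rpS6 to PI ratio cutoff in each well.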 An outline of the steps: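 Immunofluorescence qHTS of rpS6 Ser235/236 phosphorylation: MEFs (Tsc2-/-, p53-/-) treated 24 h, 37 C, in DMEM + 10% FBS. Alexa-488 signal normalized to PI count, referenced to rapamycin (7.5 nM) and DMSO; PI cell number recorded for viability.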

Experiment [5] in a line: High Content Imaging Cell-Based qHTS for Inhibitors of the mTORC1 Signaling Pathway in MEF (Tsc2-/-, p53-/-) Cells (AID 2666).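 Note: percent of cells scored positive for phospho-rpS6 Ser235/236 immunostaining by imaging.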 As to conditions: at 38.3 µM (top of the series). The method in brief: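 Inhibition of rpS6 phosphorylation is measured by immunofluorescence imaging in empty-vector Tsc2-/-, p53-/- mouse embryonic fibroblasts after 24 hrs compound exposure at 37 degree Celsius. Results are reported as % positive cells per well.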

Experiment [6] in a line: High Content Imaging Cell-Based qHTS for Inhibitors of the mTORC1 Signaling Pathway in MEF Cells (AID 2667).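 Note: Tsc2-/- p53-/- MEFs stably re-expressing wild-type Tsc2 exposed 24 h.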 The method in brief: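 Fixed-cell imaging of phospho-S6 (Ser235/236, Alexa-488) after 24 hrs of compound treatment at 37 degree Celsius. Signal was normalized to Hoechst, and thresholds from the highest and lowest wells split cells into % active versus % non-active.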

Experiment [7] is described as follows: Cytometry Cell-Based qHTS for Inhibitors of the mTORC1 Signaling Pathway in MEF cells (AID 2668).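 Note: Tsc2-/- p53-/- mouse embryonic fibroblasts stably re-expressing wild-type Tsc2; percent cells positive for phospho-rpS6 Ser235/236 relative to propidium iodide stain.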 An outline of the steps:
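Pathway inhibition in WT Tsc2-rescued Tsc2-/-, p53-/- MEFs is measured as the Alexa-488 phospho-rpS6 to propidium iodide intensity ratio after 24 hrs of compound at 37 degree Celsius. PI-stained cell number gives viability.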

The nature of experiment [8]: Validation screen for small molecules that induce DNA re-replication in MCF 10A normal breast cells (AID 463097). Note: nearly all actives have a fitted effect of over 60% in size. An outline of the steps:
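DNA re-replication was detected as a rise in nuclei with elevated Hoechst fluorescence after a 48 hr compound exposure of MCF 10A cells at 37 C.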

Experiment [9] addresses DNA polymerase III PolC-type (Bacillus subtilis (strain 168)) (UniProt P13267). The experiment is described as follows: qHTS Validation Assay for the Inhibitors of DNA Replication in Gram-Positive Bacteria (AID 485295).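 Note: reconstituted holoenzyme with PolC plus beta clamp SSB and primase; PicoGreen fluorescence of double-stranded DNA made on primed circular M13 template.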 The method in brief: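 Primed replication of single-stranded M13Gori by a four-protein B. subtilis holoenzyme is measured at room temperature. Double-stranded product is quantified by PicoGreen fluorescence after an EDTA stop; inhibition is scaled between DMSO and EDTA controls.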

The target in experiment [10] is Tumor susceptibility gene 101 protein (Homo sapiens) (UniProt Q99816). Description: qHTS Validation Assay for Iinhibitors of HIV-1 Budding by Blocking the Interaction of PTAP/TSG101 (AID 485342; calls by dose curve). The method in brief: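 Fluorescence anisotropy measured PTAP-Tsg101 interaction. Final concentrations were 10 uM protein domain and 50 nM labeled peptide, equilibrated 20 min at room temperature.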

Experiment [11] concerns the target Beta-2 adrenergic receptor (Homo sapiens) (UniProt P07550). Description: qHTS validation assay of beta-arrestin-biased ligands of beta2-adrenergic receptor (AID 485366). The method in brief: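 Agonism was measured as beta-arrestin recruitment to recombinant beta2-AR, releasing tTA to drive luciferase. Cells were exposed for 18 hr at 37 degrees C to a series up to 46 microM. %Activity from corrected luminescence gave concentration-response curves.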

The nature of experiment [12]: Quantitative high throughput screen for delayed death inhibitors of the malarial parasite plastid, 96 hour incubation (AID 488745).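 Note: luciferase-expressing P. falciparum in erythrocytes at 2% hematocrit and 0.1% parasitemia; nearly all actives have a fitted effect of over 70% in size.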 The method in brief:
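Readout is firefly luciferase luminescence from an integrated reporter in P. falciparum; lower signal marks inhibited growth. Cultures at 2% hematocrit and 0.1% parasitemia were treated with compound across two generations (96 h, 37 C, 5% CO2).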

Experiment [13] can be described thus: Quantitative high throughput screen for delayed death inhibitors of the malarial parasite plastid, 48 hour incubation (AID 488752). Note: nearly all actives have a fitted effect of over 65% in size. Note: potency is the fitted concentration of half-maximal effect. The method in brief: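 First, compound was pinned into RPMI 1640 medium containing 0.5% Albumax. Next, reporter-parasite-infected erythrocytes were added to 2% hematocrit and 0.1% parasitemia. After 48 h at 37 C under 5% CO2, luciferase detection reagent was added and luminescence read.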

The target of experiment [14] is Thioredoxin reductase 1, cytoplasmic (Rattus norvegicus) (UniProt O89049). Description: qHTS Assay for Substrates of Mammalian Selenoprotein Thioredoxin Reductase 1 (TrxR1) (AID 488772).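 Note: a drop in NADPH fluorescence below the no-compound background marks a TrxR1 substrate.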 An outline of the steps: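 In this dual-purpose format, potential substrates are identified from the first fluorescence read after selenite addition, not from the 8-minute delta. Rat enzyme is preincubated with NADPH and then with compound at ~22 deg C.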

A short description of experiment [15]: qHTS Assay for Identification of Small Molecule Inducers of Hypoxia Response (AID 2120; active = well fitted curve in the direction sought with a large enough effect in the signal ratio, with a control signal flat, not every such curve was filed as active; the % refers to the signal ratio). The method in brief: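 Cell-based qHTS for reporter induction: hypoxia response element controlled beta-lactamase in ME-180 cells. Compounds incubated 17 h at 37 degrees C; activity from blue/green (460/530 nm) ratio, inducers ranked by AC50.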
For experiment [16], the target named is Ubiquitin carboxyl-terminal hydrolase 2 (Homo sapiens) (UniProt O75604). The experiment is described as follows: qHTS Validation Assay for Inhibitors of Ubiquitin-specific Protease USP2a Using CHOP2 as the Reporter (AID 463106). An outline of the steps: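 Inhibition is expressed relative to NEM as the full-inhibition control, with concentration-response curves classed by fit quality, magnitude and activity. Enzyme (USP2 core, 10nM) meets 25nM Ub-CHOP2 after compound preincubation; readings are taken at 60min.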

Experiment [17] can be described thus: qHTS Validation Assay to Find Inhibitors of Chronic Active B-Cell Receptor Signaling (AID 485345; active = well fitted curve in the direction sought with a large enough effect in the main read-out, with a control signal flat, not every such curve was filed as active). The method in brief:
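TMD8 ABC-DLBCL cells with dox-inducible green luciferase–IκBα fusion and red native luciferase; compounds 46 uM–3 nM, 4 h at 37C with doxycycline in 0.5% FBS IMDM. Green/red ratio normalized to basal and 10 uM MG-132.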

Experiment [18] addresses Thioredoxin reductase 1, cytoplasmic (Rattus norvegicus) (UniProt O89049). The experiment is described as follows: qHTS Assay for Inhibitors of Mammalian Selenoprotein Thioredoxin Reductase 1 (TrxR1) (AID 488773).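 Note: drop in NADPH fluorescence over an 8 min run after selenite addition; nearly all actives have a fitted effect of over 40% in size.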 As to conditions: Potency: inhibition. An outline of the steps:
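Inhibition is scored from the loss of NADPH fluorescence between first and last reads of an 8-min kinetic run. Selenite (400 uM) was the substrate, added after 15 min compound preincubation at room temperature.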

The target of experiment [19] is Flap endonuclease 1 (Homo sapiens) (UniProt P39748). The experiment is described as follows: qHTS Validation Assay for the Inhibitors of Human Flap endonuclease 1 (FEN1) (AID 488816). The method in brief: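 Steps: add FEN1 (10 nM reagent) or buffer only; pin compounds; hold 15 min at room temperature; start with substrate, 50 nM final; read at 0 and 15 min; correct, normalize and fit a four-parameter Hill curve.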

Experiment [20] concerns the target ATP-dependent 6-phosphofructokinase (Trypanosoma brucei brucei) (UniProt O15648). The experiment is described as follows: qHTS Validation Assay to Find Inhibitors of T. brucei phosphofructokinase (AID 485368). As to conditions: outcome: dose series up to 57.5 µM. An outline of the steps: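 ADP-Glo luminescence, two-step: residual ATP depleted, then ADP converted to ATP for luciferase. Enzyme 1.25 nM, F6P 0.5 mM, ATP 0.1 mM, pH 8.0 TEA buffer, 45 min RT. Curves fitted and classed by quality and efficacy.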

Results filed as inconclusive are left out. Calls of active or inactive are those of the source. Unless noted, calls come from the whole dose curve; as a rule, active = well fitted curve in the direction sought with a large enough effect; inconclusive = small, poorly fitted or top-dose-only effect, or another doubt; inactive = no such curve, though single readings can be large; an effect the other way counts as inactive or inconclusive.

Sequence of DNA polymerase III PolC-type (Bacillus subtilis (strain 168)) (P13267 whole entry, looked up): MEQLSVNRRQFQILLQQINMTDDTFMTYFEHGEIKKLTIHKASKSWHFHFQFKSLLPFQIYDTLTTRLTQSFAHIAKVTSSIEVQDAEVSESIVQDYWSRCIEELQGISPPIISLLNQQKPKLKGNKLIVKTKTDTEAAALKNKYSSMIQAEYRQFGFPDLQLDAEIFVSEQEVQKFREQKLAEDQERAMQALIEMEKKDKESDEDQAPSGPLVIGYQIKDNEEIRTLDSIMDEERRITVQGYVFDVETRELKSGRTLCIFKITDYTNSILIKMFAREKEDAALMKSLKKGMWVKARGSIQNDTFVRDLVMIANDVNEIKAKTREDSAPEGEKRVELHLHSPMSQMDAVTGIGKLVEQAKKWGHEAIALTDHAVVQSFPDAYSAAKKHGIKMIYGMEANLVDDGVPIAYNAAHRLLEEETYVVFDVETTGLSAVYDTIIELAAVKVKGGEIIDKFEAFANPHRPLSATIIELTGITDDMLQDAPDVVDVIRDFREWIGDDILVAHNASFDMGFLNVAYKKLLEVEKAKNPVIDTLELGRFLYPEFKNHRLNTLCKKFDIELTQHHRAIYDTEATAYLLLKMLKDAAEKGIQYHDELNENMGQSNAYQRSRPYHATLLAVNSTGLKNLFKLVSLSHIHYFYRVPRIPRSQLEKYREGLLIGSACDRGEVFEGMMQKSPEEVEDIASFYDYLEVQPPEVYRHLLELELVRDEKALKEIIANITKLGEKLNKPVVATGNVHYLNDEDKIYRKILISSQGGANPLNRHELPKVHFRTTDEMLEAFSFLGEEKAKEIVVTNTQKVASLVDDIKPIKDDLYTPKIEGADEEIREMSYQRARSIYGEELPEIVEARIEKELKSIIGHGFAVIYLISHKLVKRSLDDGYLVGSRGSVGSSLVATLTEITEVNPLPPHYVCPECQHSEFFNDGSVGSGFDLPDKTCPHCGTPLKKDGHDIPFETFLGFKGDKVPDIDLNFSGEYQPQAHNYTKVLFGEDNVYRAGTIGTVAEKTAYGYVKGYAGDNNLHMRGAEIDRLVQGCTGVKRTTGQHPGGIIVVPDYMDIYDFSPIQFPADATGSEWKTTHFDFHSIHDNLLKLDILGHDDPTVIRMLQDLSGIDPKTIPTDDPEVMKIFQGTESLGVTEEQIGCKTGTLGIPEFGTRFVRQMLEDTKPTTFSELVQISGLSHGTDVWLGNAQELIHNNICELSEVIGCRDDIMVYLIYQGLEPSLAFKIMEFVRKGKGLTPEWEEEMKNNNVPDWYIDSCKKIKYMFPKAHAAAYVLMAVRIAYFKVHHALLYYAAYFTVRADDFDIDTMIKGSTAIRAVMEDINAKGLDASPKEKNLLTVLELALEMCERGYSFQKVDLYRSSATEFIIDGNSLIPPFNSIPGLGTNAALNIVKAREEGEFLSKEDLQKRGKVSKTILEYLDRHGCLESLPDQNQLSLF
Sequence of Ubiquitin carboxyl-terminal hydrolase 2 (Homo sapiens) (O75604 whole entry, looked up): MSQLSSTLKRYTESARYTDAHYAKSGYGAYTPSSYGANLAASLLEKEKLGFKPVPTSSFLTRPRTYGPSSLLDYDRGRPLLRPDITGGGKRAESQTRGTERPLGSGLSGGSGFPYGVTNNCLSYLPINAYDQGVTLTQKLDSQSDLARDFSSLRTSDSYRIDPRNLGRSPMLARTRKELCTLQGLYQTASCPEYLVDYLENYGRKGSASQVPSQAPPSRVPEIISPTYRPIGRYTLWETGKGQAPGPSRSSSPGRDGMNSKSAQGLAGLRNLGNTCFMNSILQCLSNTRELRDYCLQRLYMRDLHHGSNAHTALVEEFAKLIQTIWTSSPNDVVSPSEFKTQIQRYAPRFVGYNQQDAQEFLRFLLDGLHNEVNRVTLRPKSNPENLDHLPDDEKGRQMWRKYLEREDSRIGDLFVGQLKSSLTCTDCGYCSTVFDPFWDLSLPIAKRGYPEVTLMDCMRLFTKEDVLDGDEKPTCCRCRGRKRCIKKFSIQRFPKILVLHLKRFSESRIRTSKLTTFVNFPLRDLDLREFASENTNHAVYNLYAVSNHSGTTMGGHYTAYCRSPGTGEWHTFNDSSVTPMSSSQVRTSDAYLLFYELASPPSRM
Sequence of Tumor susceptibility gene 101 protein (Homo sapiens) (Q99816 whole entry, looked up, the tested form may be a part): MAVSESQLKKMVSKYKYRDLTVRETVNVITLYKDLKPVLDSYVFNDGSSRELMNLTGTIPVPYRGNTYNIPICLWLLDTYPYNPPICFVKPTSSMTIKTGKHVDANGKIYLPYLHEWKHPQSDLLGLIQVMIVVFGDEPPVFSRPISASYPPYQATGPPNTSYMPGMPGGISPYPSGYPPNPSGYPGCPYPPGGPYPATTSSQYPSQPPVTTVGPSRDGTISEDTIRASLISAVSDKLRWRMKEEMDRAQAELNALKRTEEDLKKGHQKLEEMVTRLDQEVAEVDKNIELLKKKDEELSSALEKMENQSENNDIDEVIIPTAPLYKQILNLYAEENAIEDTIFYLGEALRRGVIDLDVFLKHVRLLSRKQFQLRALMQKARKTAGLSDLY
Sequence of Thioredoxin reductase 1, cytoplasmic (Rattus norvegicus) (O89049 whole entry, looked up): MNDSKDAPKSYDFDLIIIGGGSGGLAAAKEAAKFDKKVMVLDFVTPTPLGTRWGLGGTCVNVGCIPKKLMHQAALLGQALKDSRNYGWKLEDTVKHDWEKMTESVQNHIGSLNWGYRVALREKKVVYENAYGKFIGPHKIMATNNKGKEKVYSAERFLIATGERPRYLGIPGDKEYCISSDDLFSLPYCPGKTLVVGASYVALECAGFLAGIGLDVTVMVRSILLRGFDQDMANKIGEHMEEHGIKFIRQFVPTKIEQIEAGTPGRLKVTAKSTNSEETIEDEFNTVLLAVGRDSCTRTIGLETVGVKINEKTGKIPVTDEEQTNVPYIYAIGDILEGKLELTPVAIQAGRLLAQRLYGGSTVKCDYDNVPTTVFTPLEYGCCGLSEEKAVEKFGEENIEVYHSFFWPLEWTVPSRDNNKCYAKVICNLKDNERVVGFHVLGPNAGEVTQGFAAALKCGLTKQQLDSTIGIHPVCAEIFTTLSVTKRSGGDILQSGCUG
Sequence of ATP-dependent DNA helicase Q1 (Homo sapiens) (P46063 whole entry, looked up): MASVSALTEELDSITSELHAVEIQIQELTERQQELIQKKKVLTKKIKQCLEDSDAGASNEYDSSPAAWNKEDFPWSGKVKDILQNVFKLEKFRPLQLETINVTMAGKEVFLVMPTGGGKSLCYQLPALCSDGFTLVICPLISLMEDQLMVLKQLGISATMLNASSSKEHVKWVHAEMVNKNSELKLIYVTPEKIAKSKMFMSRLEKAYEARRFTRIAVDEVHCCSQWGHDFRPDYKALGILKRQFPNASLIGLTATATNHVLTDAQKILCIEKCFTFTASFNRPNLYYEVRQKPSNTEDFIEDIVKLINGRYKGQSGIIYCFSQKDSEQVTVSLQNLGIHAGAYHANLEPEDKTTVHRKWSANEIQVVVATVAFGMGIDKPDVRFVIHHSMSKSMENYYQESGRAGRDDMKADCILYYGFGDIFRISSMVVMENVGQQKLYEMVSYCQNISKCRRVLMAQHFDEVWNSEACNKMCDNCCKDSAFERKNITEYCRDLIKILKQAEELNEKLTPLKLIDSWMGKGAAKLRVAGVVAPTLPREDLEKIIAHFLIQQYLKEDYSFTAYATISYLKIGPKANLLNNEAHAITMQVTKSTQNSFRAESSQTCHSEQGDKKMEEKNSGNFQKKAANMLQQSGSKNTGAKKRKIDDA
Sequence of Beta-2 adrenergic receptor (Homo sapiens) (P07550 whole entry, looked up): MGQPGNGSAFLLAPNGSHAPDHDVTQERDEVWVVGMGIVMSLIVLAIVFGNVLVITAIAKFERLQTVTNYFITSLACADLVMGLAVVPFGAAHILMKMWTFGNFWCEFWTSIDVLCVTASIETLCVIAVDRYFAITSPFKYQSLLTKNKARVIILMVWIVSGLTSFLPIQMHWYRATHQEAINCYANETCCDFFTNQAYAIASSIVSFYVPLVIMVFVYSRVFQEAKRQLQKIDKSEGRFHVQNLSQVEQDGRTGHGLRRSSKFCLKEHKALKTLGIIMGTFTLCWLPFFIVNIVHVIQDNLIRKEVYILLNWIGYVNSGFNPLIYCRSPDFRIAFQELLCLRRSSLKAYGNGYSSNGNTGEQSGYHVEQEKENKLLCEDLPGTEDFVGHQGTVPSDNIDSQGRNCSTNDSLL
Sequence of Ferritin light chain (Equus caballus) (P02791 2-175 limits assumed): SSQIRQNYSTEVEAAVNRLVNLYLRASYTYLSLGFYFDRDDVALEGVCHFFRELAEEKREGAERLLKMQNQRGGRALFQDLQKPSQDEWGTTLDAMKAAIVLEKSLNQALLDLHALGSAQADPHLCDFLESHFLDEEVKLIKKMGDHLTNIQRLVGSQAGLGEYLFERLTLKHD
Sequence of Flap endonuclease 1 (Homo sapiens) (P39748 whole entry, looked up): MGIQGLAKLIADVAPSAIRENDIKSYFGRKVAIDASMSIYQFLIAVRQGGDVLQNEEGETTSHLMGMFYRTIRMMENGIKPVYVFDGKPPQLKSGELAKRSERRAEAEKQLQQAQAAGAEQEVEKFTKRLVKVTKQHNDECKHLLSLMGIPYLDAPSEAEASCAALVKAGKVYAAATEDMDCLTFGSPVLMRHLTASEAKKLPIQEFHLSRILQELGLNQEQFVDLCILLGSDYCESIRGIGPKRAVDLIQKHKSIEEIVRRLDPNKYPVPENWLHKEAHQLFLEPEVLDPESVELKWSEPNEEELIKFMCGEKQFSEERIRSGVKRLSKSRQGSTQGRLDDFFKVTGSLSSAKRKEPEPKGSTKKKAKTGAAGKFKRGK

For `Cc1cnc(NC(=O)C2=C(O)c3ccccc3S(=O)(=O)N2C)s1`, the result in experiment [1], in experiment [2], in experiment [4], in experiment [5], in experiment [6] and in experiment [7] was inactive. The compound was called inactive in experiment [10], in [11] and in [14]. Moreover, the Potency result in experiment [3], in [8], in experiment [9], in [12] and in experiment [13] was “inactive” in each case.

For `NS(=O)(=O)c1cc2c(cc1Cl)NC=NS2(=O)=O`, the call in experiment [15], in experiment [1], in experiment [2], in experiment [4], in experiment [5] and in [6] was inactive. For the same compound, the compound was classed as inactive in [7], in experiment [16], in experiment [10], in experiment [17], in [11] and in experiment [14]. For the same compound, the Potency result in [8], in experiment [9], in experiment [12], in experiment [13], in [18] and in experiment [19] was “inactive” each time.

`N=c1nc(N2CCCCC2)cc(N)n1O`: the compound was classed as inactive in experiment [1], in experiment [2], in [4], in experiment [5], in experiment [6] and in experiment [7]. Further, the compound was classed as inactive in experiment [16], in experiment [10], in experiment [17], in [11] and in experiment [14]. In addition, the Potency result in experiment [3], in experiment [8], in experiment [9], in experiment [12], in experiment [13] and in [18] was “inactive” each time. Besides, the Potency entry in [19] was “inactive”.

Regarding `N[C@@H]1CONC1=O`, the compound was called inactive in experiment [1], in [2], in experiment [4], in experiment [5], in experiment [6] and in experiment [7]. Moreover, the compound was called inactive in experiment [16], in experiment [10], in experiment [17], in experiment [11] and in [14]. Also, the Potency result in [8], in experiment [9], in experiment [12], in experiment [13], in experiment [18] and in experiment [19] was “inactive” throughout.

Take `CN1CCN(CCCN2c3ccccc3Sc3ccc(C(F)(F)F)cc32)CC1`: the result in experiment [1], in [2], in experiment [6], in [16], in experiment [10] and in [11] was inactive. Also, the result in experiment [20] and in experiment [14] was inactive. The Potency entry in experiment [3], in experiment [9], in experiment [18] and in experiment [19] was “inactive” throughout. The Potency in [13] was 9.28 µM (active).

`Cc1ccc(N(CC2=NCCN2)c2cccc(O)c2)cc1`: the compound was called inactive in experiment [1], in experiment [2], in [4], in experiment [5], in experiment [6] and in experiment [7]. The outcome in [16], in experiment [10], in experiment [17], in experiment [11], in experiment [20] and in experiment [14] was inactive. The Potency result in [8], in [9], in experiment [12], in [13], in [18] and in [19] was “inactive” each time.
